Screening data deposited in PubChem BioAssay by National Center for Advancing Translational Sciences (NCATS).
NS1 inh: influenza NS1 inhibition. Potency, µM (titrated, usually from 46.1 µM), inactives show top-dose activity, positive = more growth. 0.4% of 270,000 active. AID 2326; note: potency is the fitted concentration of half-maximal effect; actives are rising curves; nearly all actives have a fitted effect of over 50% in size
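S. cerevisiae expressing influenza A NS1, grown in glucose, washed, then diluted 1:100 into pH 6.0 -URA galactose medium with 23 nl compound. Growth recovery read as OD600; NS1-free strain serves as control.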
Cruzain inh Det: inhibitors of Trypanosoma cruzi cruzain with detergent; P25779; purified cruzain, Z-FR-AMC fluorescence, 0.01% Triton; Potency, µM, without a hit: max response, negative = inhibition, actives largely listed as inhibitors; 0.43% of 200,000 active; AID 1478; active = well fitted curve in the direction sought with a large enough effect; inconclusive = small, poorly fitted or top-dose-only effect, or another doubt; inactive = no such curve, though single readings can be large; an effect the other way counts as inactive or inconclusive;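 note: potency is the fitted concentration of half-maximal effect; plate controls were neutral wells for no effect and buffer without enzyme for full effect; nearly all actives have a fitted effect of over 40% in size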
Target sequence (P25779 123-467 limits assumed): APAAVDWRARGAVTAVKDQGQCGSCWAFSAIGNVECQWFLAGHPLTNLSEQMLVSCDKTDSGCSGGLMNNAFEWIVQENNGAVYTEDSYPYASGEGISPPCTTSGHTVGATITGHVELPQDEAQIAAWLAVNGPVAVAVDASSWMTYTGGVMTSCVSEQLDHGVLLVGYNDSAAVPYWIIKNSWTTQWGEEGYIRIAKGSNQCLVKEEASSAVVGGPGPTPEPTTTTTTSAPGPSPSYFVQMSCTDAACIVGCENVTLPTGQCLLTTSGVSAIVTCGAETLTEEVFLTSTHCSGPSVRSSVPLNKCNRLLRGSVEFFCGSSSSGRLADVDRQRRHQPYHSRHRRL
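Steps: dispense cruzain (1.5 nM final) in acetate buffer pH 5.5 with DTT and 0.01% Triton X-100; pin-transfer compounds; incubate 15 min RT; add Z-FR-AMC (2 uM final); read fluorescence every 30 s, using the 60 s intensity change.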
Cruzain inh noDet: blocks cruzain activity in detergent-free assay; Potency, µM, without a hit: max response, negative = inhibition, hits mostly inhibitors; purified cruzain, Z-FR-AMC fluorescence, no detergent; P25779; 2.3% of 200,000 active; active = well fitted curve in the direction sought with a large enough effect; inconclusive = small, poorly fitted or top-dose-only effect, or another doubt; inactive = no such curve, though single readings can be large; an effect the other way counts as inactive or inconclusive;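 note: potency is the fitted concentration of half-maximal effect; plate controls were enzyme without inhibitor for no effect and buffer without enzyme for full effect; nearly all actives have a fitted effect of over 40% in size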
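Detergent-free condition (0.00005% Triton X-100) in acetate buffer pH 5.5 with DTT. 1.5 nM enzyme and compound were pre-mixed 15 min, then 2 uM Z-FR-AMC substrate added; reaction progress from fluorescence change between first and third reads (60 s).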
Flu NS1 inh: validation of influenza NS1 protein function inhibitors; shares compounds with NS1 inh; activity change, negative = inhibition, % at 32.9 µM; influenza NS1 function cell assay, 15-point titration; AID 492980; 1,400 tested, under 10 active; note: 0% is about no effect
PR8 titer: influenza NS1 inhibitors: inhibition of influenza A/PR/8/34 replication | shares compounds with NS1 inh | MDCK infected influenza A/PR/8/34, virus titer TCID50; hits give low values | virus titer (log TCID50), log10 TCID50 at 5 µM | 30% of 95 active; call rule not given here
The depositor's hits bear a star; ? = inconclusive; nt = no result given. Only a selection was taken, and hits are over-represented in it overall. Unless noted, calls come from the whole dose curve.

SMILES | NS1 inh | Cruzain inh Det | Cruzain inh noDet | Flu NS1 inh | others
O=S(=O)(Nc1ccc(N2CCOCC2)cc1)c1ccccc1 | 4.8% | 2.1% | 0.3% | nt
Nc1ccc2nc(-c3ccc(-c4nc5ccc(N)cc5[nH]4)cc3)[nH]c2c1 | -43.8% | nt | nt | nt
Cc1cccc(CC(=O)Nc2ccc(C(=O)N3CCOCC3)cc2)c1 | 5.0% | nt | nt | nt
O=C(Nc1ccc(-c2cc3ccccc3oc2=O)c(Cl)c1)c1cccnc1 | 2.24µM* | 4.6% | 5.7% | 6.5
O=[N+]([O-])c1ccc(N2CCN(S(=O)(=O)c3ccccc3)CC2)cc1NCC1CCCO1 (stereo not given) | 13.5% | -4.2% | 12.0% | nt
O=C(CSc1ccc(Cl)cc1)Nc1nnc(-c2cccc([N+](=O)[O-])c2)s1 | -4.7% | -1.6% | ? | nt
COc1ccc(N(C(=O)c2ccn[nH]2)C(C(=O)NC2CCCC2)c2ccc(F)cc2)cc1 (stereo not given) | 4.6% | nt | nt | nt
Nc1nc(Nc2cccc(F)c2)nc(NCCO)c1[N+](=O)[O-] | 3.8% | nt | nt | nt
COc1ncc2nc(-c3cccs3)c(=O)n(-c3ccccc3)c2n1 | nt | 5.7% | 12.1% | nt
Cc1cnc(CNc2ccnc(-c3ccccc3C(F)(F)F)n2)cn1 | nt | -0.1% | 3.8% | nt
O=C(CN1C(=O)CSc2ccccc21)N1CCc2ccccc21 | ? | -6.4% | -14.4% | 4.2
Cc1ccc(N(CC(=O)NN=C2CCN(C)CC2)S(=O)(=O)c2ccccc2)c(C)c1 | 4.47µM* | -1.8% | 4.6% | 27.2
Cc1cc(NC(=O)c2ccc3nc(-c4ccccc4)c(-c4ccccc4)nc3c2)no1 | -14.1% | -4.9% | -21.0% | nt
O[C@@H]1[C@@H]2c3cc4c(cc3CN3CCC(=C[C@@H]1O)[C@H]23)OCO4 | nt | -1.3% | 2.1% | nt
O=C(Nn1c(O)c(C=C2N=c3ccccc3=N2)sc1=S)c1ccccc1Cl | -1.3% | -13.2% | -28.8% | nt
COc1cc(/C=C2/C(=O)NC(=O)N(c3ccc(C)cc3)C2=O)cc(OC)c1OC | 4.2% | nt | nt | nt
CC1CCC2(CC1)NC(=O)N(Cc1nc(-c3ccccc3)no1)C2=O (stereo not given) | 8.91µM* | 1.2% | -5.7% | -0.7 | PR8 titer=8.5
CCCC(C)C(=O)Nc1nc(C)c(-c2csc(Nc3ccc(Cl)cc3)n2)s1 (stereo not given) | 4.47µM* | 2.5% | 10µM* | -9.9
CCOCCCNS(=O)(=O)c1ccc(NC(=O)Cc2c(F)cccc2Cl)cc1 | ? | nt | nt | -14.1 | PR8 titer=8.33
CS(=O)(=O)Nc1cccc(-c2cncnc2NCc2cccs2)c1 | nt | -0.2% | 2.8% | nt
COc1ccc(OC)c(NC(=O)c2ccccc2NS(=O)(=O)c2cccc3cccnc23)c1 | 14.1µM* | -3.9% | ? | 6.0
Cc1cc(C)c(NC(=O)Cn2c(=O)n(-c3ccc(F)cc3)c(=O)c3c(C)c(C(=O)N(C)C)sc32)c(C)c1 | nt | 1.6% | -12.4% | nt
COC(=O)N[C@@H](/C=C/c1ccccc1)C[N+](=O)[O-] | nt | 3.6% | -4.8% | nt
COc1ccc(S(=O)(=O)N2CCN(C(=O)C3CC3)CC2)cc1 | ? | nt | nt | -2.1
O=C(CSc1ncnc2scc(-c3ccc(Cl)cc3)c12)NCc1ccc2c(c1)OCO2 | 13.9% | -0.7% | ? | nt
SMILES | NS1 inh | Cruzain inh Det | Cruzain inh noDet | Flu NS1 inh | others
CCCCn1c(C)cc2cc(O)ccc21 | 10µM* | 2.0% | ? | ?
O=C(c1ccc(-c2ccc([N+](=O)[O-])cc2)o1)N1CCCCC1 | -49.8% | -6.8% | -4.7% | nt
CSc1cc(-c2ccc(Cl)cc2)c(C(=O)NN)s1 | ? | -5.9% | 6.3% | -20.2
Cc1ccccc1CN1C(=O)c2ccccc2Sc2ccc(C(=O)NC3CCCC3)cc21 | nt | 1.3% | 8.1% | nt
C[C@@H]1c2ccccc2Cn2cc3c(c21)C(=O)c1cccc(OP(=O)(O)OCc2ccccc2)c1C3=O | -3.1% | 1.3% | 9.1% | nt
COc1ccc(N2C(=O)N3[C@H](c4cccc(C)c4)[C@@H]4C(=O)N(Cc5ccccc5)C(=O)[C@@H]4[C@]3(Cc3ccccc3)C2=O)cc1 | 14.1µM* | nt | nt | -10.7 | PR8 titer=7.5*
O=C(C/C=N/OCc1ccc(Cl)cc1)c1cnc(-c2ccccc2)s1 | 6.9% | -3.6% | -29.6% | nt
O=C(Nc1ccc(Cl)cc1)C1CCN(S(=O)(=O)c2ccc(Br)s2)CC1 | nt | -6.1% | -26.3% | nt
N#Cc1nc(COc2ccc(Cl)cc2Cl)oc1N1CCN(c2ccccc2)CC1 | 11.2µM* | -4.5% | -20.7% | 15.8
CN(C)c1ccc(-c2nn3c(-c4ccc(Cl)cc4Cl)nnc3s2)cc1 | 13.6% | 2.1% | ? | nt
COc1ccc(NC(=O)CNC(=O)C2CCCCC2)cc1 | -15.4% | nt | nt | nt
O=c1c2ccccc2nc2n1CCCCC2 | -5.9% | -0.9% | -4.2% | nt
CCOC(=O)N1CCN(C(=O)CCC(=O)N2CCOc3ccc(C)cc32)CC1 | 5.62µM* | 0.8% | 8.2% | -6.8
O=C(NCCO)C(=O)Nc1c2c(nn1-c1ccc(F)cc1)CSC2 | nt | -7.0% | 2.0% | nt
COc1ccc(/C=C2\SC(N3CCc4ccccc4C3)=NC2=O)cc1 | 3.9% | -9.2% | -13.3% | nt
COc1ccc2cc(C#N)c(SCC(=O)N3CC(=O)Nc4ccccc43)nc2c1 | 5.6% | nt | nt | nt
Cc1cc2cc(CN(Cc3ccc4c(c3)OCO4)C(=O)c3ccco3)c(=O)[nH]c2cc1C | ? | -8.6% | 6.1% | 10.7
CCC(=O)N[C@@H]1Cc2ccccc2[C@@H](c2ccccc2)C1 | nt | -4.8% | ? | nt
O=C(NCc1ccccc1)N[C@@H](Cc1ccccc1)C(=O)O | 6.4% | -0.1% | -12.8% | nt
c1nc[nH]n1 | nt | 5.1% | -2.2% | nt
CC[C@@H]1[C@@H]2Cc3ccc(O)cc3[C@@]1(CC)CCN2C | -5.3% | -0.3% | -3.7% | nt
Cc1noc(/C=C/c2cccs2)c1S(=O)(=O)N1CCC(C(=O)Nc2ccc(F)c(Cl)c2)CC1 | nt | -2.4% | ? | nt
CN(C)c1ccc(-c2nccc(NCc3cccs3)n2)cc1 | nt | -5.9% | -16.1% | nt
